The values that follow come from PubChem BioAssay AID485 (The Scripps Research Institute Molecular Screening Center, 2006).

The campaign covered roughly 170,000 compounds. About 460 (0.27%) were called active.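 How the source made its calls: active means inhibition above the plate cutoff, the mean inhibition of test wells on that plate plus 3 SD (cut at about 28% in these data); inactive means the rest.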 The entries come from a sample that favours actives as a whole.

Usually inhibition stands for the relative decrease from the control value, in per cent.

In this test the target is Sphingosine 1-phosphate receptor 3 (Homo sapiens) (UniProt Q99500). Briefly: S1P3 receptor antagonists, primary screen, cell-based (AID 485).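 Further: cells challenged with S1P at its EC80 of 0.8 µM; blue over green emission ratio from cleaved BLA substrate after 4 h stimulation; 0% = S1P-stimulated wells and 100% = unstimulated DMSO-only wells.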 As to conditions: CHO S1P3 NFAT-BLA reporter, FRET fluorescence, antagonist mode; at 4.98 µM; active compounds read high.
Sphingosine 1-phosphate receptor 3 (Homo sapiens), sequence (Q99500 whole entry, looked up): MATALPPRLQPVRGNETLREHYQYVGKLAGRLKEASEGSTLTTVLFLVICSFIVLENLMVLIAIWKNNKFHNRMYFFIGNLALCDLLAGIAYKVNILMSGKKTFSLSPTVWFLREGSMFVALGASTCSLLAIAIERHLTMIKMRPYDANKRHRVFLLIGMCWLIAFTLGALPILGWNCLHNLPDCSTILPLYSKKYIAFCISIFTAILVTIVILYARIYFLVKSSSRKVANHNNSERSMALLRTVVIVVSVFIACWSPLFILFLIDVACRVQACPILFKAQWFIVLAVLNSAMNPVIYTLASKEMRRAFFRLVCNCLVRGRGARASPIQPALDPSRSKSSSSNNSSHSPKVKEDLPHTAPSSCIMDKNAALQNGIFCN
As to `O=[N+]([O-])c1ccc2[nH]c3c(c2c1)CCCC3O` (stereo not given), the inhibition is 12.7% (inactive). In the case of `Cc1ccc(SCCN2C(=O)NC(C)(C)C2=O)cc1` it was -2.4% (inactive). To `S=C(NCCc1ccccc1)NCC1CCCO1` (stereo not given) belongs 29.2% (active); to `Cc1ccc(CN(C)CC(=O)Nc2cccc([N+](=O)[O-])c2)o1`, -19.1% (inactive); to `CCOC(=O)C1=C(C)NC(C)=C(C(=O)OCC)C1c1ccccn1`, -28.6% (inactive). As for `O=C(Nc1cccc2c1N(C(=O)c1ccco1)CCC2)c1ccco1`, the inhibition was -8.57% (inactive). To `CC(=O)Nc1ccc(C(=O)/C=C/c2ccc[nH]2)cc1` belongs 0.84% (inactive); to `Nc1nc(NCC2CCCO2)nc(Nc2ccccc2F)c1[N+](=O)[O-]` (stereo not given), 6.85% (inactive); to `COc1cccc(Nc2nnc(SCC(=O)N3CC(=O)Nc4ccccc43)s2)c1`, 1.32% (inactive).

For `Cn1c(S(=O)(=O)O)nc2ccccc21`, the inhibition is -12.4% (inactive). Consider `Cc1cc(C)n(CC(C)NCc2c(C(=O)N3CCOCC3)nc3c(C)cccn23)n1` (stereo not given), for which the inhibition was 16% (inactive).

`Cc1ccc(NC(=O)CN(C)CC(=O)Nc2cccc(F)c2)cc1[N+](=O)[O-]`: the inhibition was 29.9% (active). `Cc1cc(C(C)(C)C)cc(S(=O)(=O)Nc2ccc(C(=O)O)cc2)c1C`: the inhibition is -12.2% (inactive). Take `COc1ccc(-n2cc(CN(C)Cc3n[nH]c(=O)[nH]3)c(-c3cccc(F)c3)n2)cc1`: the inhibition is 0.22% (inactive).

In the case of `COC(=O)c1c(NC(C)=O)sc(C(=O)Nc2ccccc2OC)c1C`, the inhibition was 6.94% (inactive).

On to `CCN(CCn1cccn1)Cc1cn[nH]c1-c1ccc(OC)cc1F`, for which the inhibition is -12.8% (inactive).

Turning to `CC(=O)NC(CC(=O)Nc1nccs1)c1ccccc1` (stereo not given), the inhibition is -11.7% (inactive). In the case of `CCOc1cc(N2CCOCC2)c(OCC)cc1NC(=O)c1ccc(C)s1` it was 2.86% (inactive).

With `CCOC(=O)C1=NOC(Cn2cc(C(C)=O)c(=O)[nH]c2=O)C1` (stereo not given), the inhibition is -0.07% (inactive). In the case of `O=C(CCNc1n[nH]c(=O)[nH]c1=O)N/N=C\c1ccc(Br)cc1` it was 7.68% (inactive).

In the case of `O=S(=O)([N-]c1nc2ccccc2nc1-[n+]1ccc(Cc2ccccc2)cc1)c1ccc(Br)s1`, the inhibition is 0.71% (inactive).

Take `CCC(=O)NC(=Nc1nc2ccccc2s1)NC(=O)CC`: the inhibition is 84.7% (active). Consider `CCOc1cc(NS(=O)(=O)c2ccc(OC)cc2)c(OCC)cc1NC(C)=O`, for which the inhibition was -10.8% (inactive). Turning to `O=[N+]([O-])c1cccc(/C([O-])=C(/C(=S)Nc2ccccc2F)[n+]2ccccc2)c1`, the inhibition was -11.5% (inactive). To `CCn1ccnc1CN1CCCC(C(=O)c2ccc3c4c(cccc24)CC3)C1` (stereo not given) belongs -14.3% (inactive); to `Cc1c(/C=N\NC(=O)c2cc3ccccc3o2)c2ccccc2n1C`, 9.64% (inactive). Regarding `O=C(NCCc1c[nH]c2ccccc12)C(=O)NCC1CCCO1` (stereo not given), the inhibition is -20.2% (inactive). With `O=C1c2ccccc2NC(c2ccccn2)N1NS(=O)(=O)c1ccccc1` (stereo not given), the inhibition is -20% (inactive).

As to `O=C(Nc1ccc(N2CCOCC2)nc1)c1c(F)cccc1F`, the inhibition is 6.79% (inactive). In the case of `CCN1/C(=C\c2ccc3ccccc3[n+]2CC)Sc2cc(C)ccc21` it was 31.2% (active).
